According to ChEMBL document CHEMBL3988442, “University of Dundee, Small-Polar-MMV Screening Library” (2021):
For some of these results: Measured potencies and affinities stand elsewhere.

Columns and labels:
Parameters in all cases: scale not given: direction of the effect not stated beside the values
[1] = target: Protein translocase subunit SecA (Escherichia coli (strain K12)) (UniProt P10408); assay: Assay to Identify E. coli SecA ATPase Inhibitors; assay type: functional; conditions: 30 µM
[2] = target: T1, Ubiquitin-activating enzyme e1, putative (Leishmania donovani (strain BPK282A1)) (UniProt E9BSI1); assay: Leishmania donovani Ubiquitin Activating Enzyme (LdE1); assay type: functional; conditions: 30 µM
T1 sequence (whole entry): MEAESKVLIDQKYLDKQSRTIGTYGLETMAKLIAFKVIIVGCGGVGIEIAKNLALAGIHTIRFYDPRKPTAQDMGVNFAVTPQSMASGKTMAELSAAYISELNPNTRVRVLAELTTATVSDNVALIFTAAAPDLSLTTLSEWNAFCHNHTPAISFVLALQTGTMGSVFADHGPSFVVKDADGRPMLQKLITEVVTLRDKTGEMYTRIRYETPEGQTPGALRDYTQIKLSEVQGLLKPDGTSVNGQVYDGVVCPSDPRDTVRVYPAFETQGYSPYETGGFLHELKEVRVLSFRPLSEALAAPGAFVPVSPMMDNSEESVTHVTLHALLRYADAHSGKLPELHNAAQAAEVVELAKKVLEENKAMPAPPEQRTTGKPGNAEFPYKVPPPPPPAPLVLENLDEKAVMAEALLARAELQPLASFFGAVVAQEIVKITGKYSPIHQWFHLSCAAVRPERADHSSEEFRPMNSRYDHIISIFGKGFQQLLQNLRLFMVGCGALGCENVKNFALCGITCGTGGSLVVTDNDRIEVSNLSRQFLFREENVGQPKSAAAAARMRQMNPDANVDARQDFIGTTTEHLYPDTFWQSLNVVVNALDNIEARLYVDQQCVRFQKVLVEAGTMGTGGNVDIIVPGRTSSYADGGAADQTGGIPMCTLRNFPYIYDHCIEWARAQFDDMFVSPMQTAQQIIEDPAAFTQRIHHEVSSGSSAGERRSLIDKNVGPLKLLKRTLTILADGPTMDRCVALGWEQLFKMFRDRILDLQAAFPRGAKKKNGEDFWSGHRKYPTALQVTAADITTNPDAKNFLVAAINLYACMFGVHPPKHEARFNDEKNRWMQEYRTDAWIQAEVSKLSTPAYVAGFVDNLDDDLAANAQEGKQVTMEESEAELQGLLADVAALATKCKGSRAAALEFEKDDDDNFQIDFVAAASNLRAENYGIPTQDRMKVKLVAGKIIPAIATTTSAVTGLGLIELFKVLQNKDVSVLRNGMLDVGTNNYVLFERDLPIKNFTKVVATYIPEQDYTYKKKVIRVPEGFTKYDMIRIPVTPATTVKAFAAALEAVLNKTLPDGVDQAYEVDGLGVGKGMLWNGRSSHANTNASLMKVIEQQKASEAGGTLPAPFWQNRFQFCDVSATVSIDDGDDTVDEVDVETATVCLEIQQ

[3] = target: AMP-activated protein kinase, AMPK (Homo sapiens) (UniProt P54646+O43741+P54619+Q9UGJ0+Q9Y478+Q13131+Q9UGI9); assay: AMP-dependent Kinase enzyme assay. An in vitro enzyme assay that detects ADP turnover that is directly proportional to AMPK activity. This uses naive AMPK that is activated during the assay with MK-8722; assay type: functional; conditions: 30 µM
[4] = target: Sialic acid-binding Ig-like lectin 9 (Homo sapiens) (UniProt Q9Y336); assay: Hs-Siglec9 ALPHAscreen SOP 20170721; conditions: 10 µM
Sialic acid-binding Ig-like lectin 9 (Homo sapiens), sequence (Q9Y336 whole entry): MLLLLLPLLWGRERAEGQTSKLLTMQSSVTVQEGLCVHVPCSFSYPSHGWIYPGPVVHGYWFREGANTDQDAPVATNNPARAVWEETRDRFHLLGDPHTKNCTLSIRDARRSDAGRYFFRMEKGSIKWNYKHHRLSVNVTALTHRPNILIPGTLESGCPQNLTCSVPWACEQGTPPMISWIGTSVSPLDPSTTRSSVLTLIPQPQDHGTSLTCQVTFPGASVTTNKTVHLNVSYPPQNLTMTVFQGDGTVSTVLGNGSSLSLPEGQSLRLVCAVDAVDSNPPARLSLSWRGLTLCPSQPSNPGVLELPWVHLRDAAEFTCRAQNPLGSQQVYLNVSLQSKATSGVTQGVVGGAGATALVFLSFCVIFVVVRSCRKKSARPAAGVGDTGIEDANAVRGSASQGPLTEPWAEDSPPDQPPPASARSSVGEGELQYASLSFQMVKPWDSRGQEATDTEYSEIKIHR

Trypanosoma cruzi = assay: Trypanosoma cruzi phosphomannomutase and mannose-1-phosphate guanylyltransferase assay; assay type: functional; conditions: 10 µM
[5] = target: T2, Arginase-2, mitochondrial (Homo sapiens) (UniProt P78540); assay: in vitro enzyme assay to detect the production of urea directly proportional to the activity of Arginase II; assay type: functional; conditions: 33.3 µM; note: in the data most compounds retested in dose-response had high values
T2 sequence (whole entry): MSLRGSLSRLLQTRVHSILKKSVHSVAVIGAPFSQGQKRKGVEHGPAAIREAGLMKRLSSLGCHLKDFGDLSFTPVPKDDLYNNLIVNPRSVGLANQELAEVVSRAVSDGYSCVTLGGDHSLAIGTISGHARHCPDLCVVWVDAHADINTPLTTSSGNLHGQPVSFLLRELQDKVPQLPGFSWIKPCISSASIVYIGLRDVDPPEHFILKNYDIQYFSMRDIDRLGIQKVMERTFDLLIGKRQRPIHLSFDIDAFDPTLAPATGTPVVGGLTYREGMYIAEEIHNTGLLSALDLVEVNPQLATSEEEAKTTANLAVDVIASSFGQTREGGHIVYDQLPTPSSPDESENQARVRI

[6] = target: T3, Proteasome subunit beta (Trypanosoma cruzi) (UniProt O96673); assay: Trypanosoma cruzi proteasome chymotrypsin-like activity (TcProtChymo) assay.; note: in the data most compounds retested in dose-response had high values; assay type: functional; conditions: 9.37 µM
T3 sequence (whole entry): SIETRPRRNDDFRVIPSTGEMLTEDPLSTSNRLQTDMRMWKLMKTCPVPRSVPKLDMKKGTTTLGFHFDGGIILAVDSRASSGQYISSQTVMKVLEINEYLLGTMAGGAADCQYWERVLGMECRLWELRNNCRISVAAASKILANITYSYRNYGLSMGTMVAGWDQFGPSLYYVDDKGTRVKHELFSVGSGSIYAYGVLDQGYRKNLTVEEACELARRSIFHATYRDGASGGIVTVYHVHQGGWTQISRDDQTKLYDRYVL

Homo sapiens = species on record: Homo sapiens; assay: To identify inhibition of the IFN signalling (Jak-Stat) pathway via expression of an eGFP reporter gene under the control of an IFN-stimulated response element (ISRE) containing MxA promoter.; assay type: functional; conditions: 30 µM
[7] = target: T4, Tyrosyl-tRNA synthetase, putative (Trypanosoma cruzi (strain CL Brener)) (UniProt Q4DSP6); assay: Trypanosoma cruzi tyrosyl tRNA synthetase (TcYRS) _High Tyrosine SOP; assay type: functional; conditions: 30 µM; note: in the data most compounds retested in dose-response had high values
T4 sequence (whole entry): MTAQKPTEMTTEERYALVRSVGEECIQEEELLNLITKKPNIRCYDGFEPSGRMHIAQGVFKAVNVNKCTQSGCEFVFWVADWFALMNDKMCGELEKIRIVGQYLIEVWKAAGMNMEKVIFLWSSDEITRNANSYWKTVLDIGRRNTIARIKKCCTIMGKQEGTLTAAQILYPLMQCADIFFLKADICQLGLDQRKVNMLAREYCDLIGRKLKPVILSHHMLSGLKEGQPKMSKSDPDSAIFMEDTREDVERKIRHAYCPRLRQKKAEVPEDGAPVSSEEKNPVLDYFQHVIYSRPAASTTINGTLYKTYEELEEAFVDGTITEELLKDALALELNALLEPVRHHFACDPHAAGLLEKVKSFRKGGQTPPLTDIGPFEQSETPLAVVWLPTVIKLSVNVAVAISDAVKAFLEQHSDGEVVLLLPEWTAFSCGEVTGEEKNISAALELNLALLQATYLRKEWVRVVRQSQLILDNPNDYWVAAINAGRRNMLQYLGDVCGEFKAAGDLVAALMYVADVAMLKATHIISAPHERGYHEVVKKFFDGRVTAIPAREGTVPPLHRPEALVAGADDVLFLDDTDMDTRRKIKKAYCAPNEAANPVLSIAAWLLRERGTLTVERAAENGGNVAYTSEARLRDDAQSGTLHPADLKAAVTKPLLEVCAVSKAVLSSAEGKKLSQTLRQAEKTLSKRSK

[8] = target: T4, Tyrosyl-tRNA synthetase, putative (Trypanosoma cruzi (strain CL Brener)); assay: Trypanosoma cruzi tyrosyl tRNA synthetase (TcYRS) SOP; assay type: functional; conditions: 30 µM
[9] = target: Chromo domain-containing protein 1 (Saccharomyces cerevisiae (strain ATCC 204508 / S288c) (Baker's yeast)) (UniProt P32657); assay: ScCHD-1 Enzyme Inhibition Assay; assay type: functional; conditions: 30 µM; note: in the data most compounds retested in dose-response had high values
Chromo domain-containing protein 1 (Saccharomyces cerevisiae (strain ATCC 204508 / S288c) (Baker's yeast)), sequence (P32657 whole entry, the tested form may be a part): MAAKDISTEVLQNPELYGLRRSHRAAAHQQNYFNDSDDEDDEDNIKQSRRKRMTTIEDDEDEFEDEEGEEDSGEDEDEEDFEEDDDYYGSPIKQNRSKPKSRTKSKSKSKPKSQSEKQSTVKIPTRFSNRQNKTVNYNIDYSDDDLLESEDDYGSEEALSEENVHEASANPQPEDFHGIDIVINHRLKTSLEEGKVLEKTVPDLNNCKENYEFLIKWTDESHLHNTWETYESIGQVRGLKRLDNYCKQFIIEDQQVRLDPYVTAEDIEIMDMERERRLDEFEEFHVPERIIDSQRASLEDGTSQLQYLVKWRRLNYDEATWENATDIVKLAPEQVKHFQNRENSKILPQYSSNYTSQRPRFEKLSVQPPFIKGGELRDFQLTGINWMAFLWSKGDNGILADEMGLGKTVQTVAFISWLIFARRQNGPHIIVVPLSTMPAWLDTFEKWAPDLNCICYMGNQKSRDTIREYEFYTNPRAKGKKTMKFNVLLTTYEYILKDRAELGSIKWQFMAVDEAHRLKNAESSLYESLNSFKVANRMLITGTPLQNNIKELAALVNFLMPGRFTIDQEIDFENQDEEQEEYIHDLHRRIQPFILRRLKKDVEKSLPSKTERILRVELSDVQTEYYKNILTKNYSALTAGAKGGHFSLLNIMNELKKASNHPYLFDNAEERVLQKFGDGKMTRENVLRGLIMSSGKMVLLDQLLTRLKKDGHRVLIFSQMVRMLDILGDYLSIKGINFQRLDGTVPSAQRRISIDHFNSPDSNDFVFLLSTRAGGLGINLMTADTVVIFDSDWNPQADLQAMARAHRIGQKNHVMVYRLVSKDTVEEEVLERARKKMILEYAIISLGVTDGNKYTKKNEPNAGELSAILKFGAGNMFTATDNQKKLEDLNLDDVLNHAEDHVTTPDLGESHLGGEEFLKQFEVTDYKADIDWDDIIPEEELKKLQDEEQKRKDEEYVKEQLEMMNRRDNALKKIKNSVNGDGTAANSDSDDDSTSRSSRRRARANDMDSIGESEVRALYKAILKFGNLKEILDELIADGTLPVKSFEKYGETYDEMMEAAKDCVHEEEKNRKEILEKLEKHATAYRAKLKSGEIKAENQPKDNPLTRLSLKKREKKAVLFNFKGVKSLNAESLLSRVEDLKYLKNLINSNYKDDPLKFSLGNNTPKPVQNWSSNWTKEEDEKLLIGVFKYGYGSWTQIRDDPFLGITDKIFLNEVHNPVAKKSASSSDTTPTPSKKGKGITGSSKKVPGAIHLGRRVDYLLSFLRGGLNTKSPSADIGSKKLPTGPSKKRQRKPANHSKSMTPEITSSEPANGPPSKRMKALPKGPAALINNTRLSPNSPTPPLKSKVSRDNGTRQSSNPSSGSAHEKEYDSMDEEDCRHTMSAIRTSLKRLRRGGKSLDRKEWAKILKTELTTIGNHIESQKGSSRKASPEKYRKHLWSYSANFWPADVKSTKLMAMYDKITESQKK

Protein translocase subunit SecA (Escherichia coli (strain K12)), sequence (P10408 whole entry): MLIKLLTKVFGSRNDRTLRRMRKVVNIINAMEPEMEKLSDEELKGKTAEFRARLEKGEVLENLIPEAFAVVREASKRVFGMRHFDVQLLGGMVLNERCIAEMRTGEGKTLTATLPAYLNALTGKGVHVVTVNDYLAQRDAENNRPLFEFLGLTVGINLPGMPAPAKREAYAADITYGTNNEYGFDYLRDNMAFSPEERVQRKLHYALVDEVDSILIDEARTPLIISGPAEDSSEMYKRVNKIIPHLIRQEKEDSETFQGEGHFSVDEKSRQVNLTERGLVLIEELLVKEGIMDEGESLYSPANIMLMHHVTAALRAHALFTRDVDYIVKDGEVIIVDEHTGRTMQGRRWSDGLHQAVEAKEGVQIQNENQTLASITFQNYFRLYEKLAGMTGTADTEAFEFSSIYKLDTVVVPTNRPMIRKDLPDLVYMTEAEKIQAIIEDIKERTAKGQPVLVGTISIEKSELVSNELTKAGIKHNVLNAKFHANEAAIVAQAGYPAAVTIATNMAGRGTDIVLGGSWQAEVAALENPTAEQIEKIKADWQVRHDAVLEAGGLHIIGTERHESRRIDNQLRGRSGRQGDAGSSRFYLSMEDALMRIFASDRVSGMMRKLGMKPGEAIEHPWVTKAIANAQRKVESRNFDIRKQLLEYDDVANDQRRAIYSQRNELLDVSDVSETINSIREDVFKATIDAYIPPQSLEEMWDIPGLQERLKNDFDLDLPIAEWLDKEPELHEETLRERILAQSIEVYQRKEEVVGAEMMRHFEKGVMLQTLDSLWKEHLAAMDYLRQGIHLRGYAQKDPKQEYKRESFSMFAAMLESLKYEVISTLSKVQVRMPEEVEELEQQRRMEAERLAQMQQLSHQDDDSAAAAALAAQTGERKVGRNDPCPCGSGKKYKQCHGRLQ

CNC(=O)C1(c2cnccn2)CCCN1C(=O)c1ccn(C)n1 (stereo unspecified)
Percent Effect [1]: -5.86% | Percent Effect [2]: 6.76% | Percent Effect [3]: 3.23% | Percent Effect [4]: -2.02% | Percent Effect (Trypanosoma cruzi): 0.593% | Percent Effect [5]: -1.16% | Percent Effect [6]: 1.4% | Percent Effect (Homo sapiens): 7.86% | Percent Effect [7]: 4.3% | Percent Effect [8]: 74% | Percent Effect [9]: -22%

Cc1ncsc1C(=O)NCCOc1ncc(Cl)cc1Cl
Percent Effect [1]: -6.27% | Percent Effect [2]: 5.41% | Percent Effect [3]: 1.84% | Percent Effect [4]: 0.223% | Percent Effect (Trypanosoma cruzi): 0.977% | Percent Effect [5]: 4.17% | Percent Effect [6]: 11.1% | Percent Effect (Homo sapiens): 25.4% | Percent Effect [7]: 10.9% | Percent Effect [8]: 11% | Percent Effect [9]: -5.96%

CN(Cc1ccc(Cl)s1)C1CCCN(c2cccnn2)C1 (stereo unspecified)
Percent Effect [1]: -0.186% | Percent Effect [2]: -18.4% | Percent Effect [3]: 14.3% | Percent Effect [4]: 0.257% | Percent Effect (Trypanosoma cruzi): 1.27% | Percent Effect [5]: 15.4% | Percent Effect [6]: 7.19% | Percent Effect (Homo sapiens): 10.5% | Percent Effect [7]: 9.57% | Percent Effect [8]: 10.4% | Percent Effect [9]: -1.67%

COc1cccc(C2CC(=O)Nc3nc(N)sc32)c1OC (stereo unspecified)
Percent Effect [1]: 70.6% | Percent Effect [2]: 26.3% | Percent Effect [3]: -56.4% | Percent Effect [4]: -2.19% | Percent Effect (Trypanosoma cruzi): 7.3% | Percent Effect [5]: 21.3% | Percent Effect [6]: 10.3% | Percent Effect (Homo sapiens): -3.92% | Percent Effect [7]: -4.25% | Percent Effect [8]: -36.4% | Percent Effect [9]: -8.65%

CC(=O)Nc1nc(CN2CCCC2Cn2cncn2)cs1 (stereo unspecified)
Percent Effect [1]: -7.57% | Percent Effect [2]: 13% | Percent Effect [3]: -6.56% | Percent Effect [4]: 16.5% | Percent Effect (Trypanosoma cruzi): 10.3% | Percent Effect [5]: 2.85% | Percent Effect [6]: 9.29% | Percent Effect (Homo sapiens): 18.8% | Percent Effect [7]: 9.71% | Percent Effect [8]: 26.8% | Percent Effect [9]: -12.8%

O=C(NC1COC2(CCN(Cc3ccccn3)CC2)C1)c1ccccn1 (stereo unspecified)
Percent Effect [1]: -2.18% | Percent Effect [2]: 23.4% | Percent Effect [3]: -0.85% | Percent Effect [4]: -5.11% | Percent Effect (Trypanosoma cruzi): 0.888% | Percent Effect [5]: 8.39% | Percent Effect [6]: 16.7% | Percent Effect (Homo sapiens): 10.3% | Percent Effect [7]: 10.6% | Percent Effect [8]: 16.7% | Percent Effect [9]: 31.1%

CCN(CC)c1ccc(NS(=O)(=O)c2cncc(F)c2)cn1
Percent Effect [1]: 1.55% | Percent Effect [2]: 13.7% | Percent Effect [3]: 2.14% | Percent Effect [4]: 7.06% | Percent Effect (Trypanosoma cruzi): 3.57% | Percent Effect [5]: -5.99% | Percent Effect [6]: 4.71% | Percent Effect (Homo sapiens): -23.6% | Percent Effect [7]: 6.25% | Percent Effect [8]: 11.1% | Percent Effect [9]: -6.32%

CC(=O)NCC(=O)N1CCOC2(CCCN(c3cccnc3)C2)C1 (stereo unspecified)
Percent Effect [1]: -5.02% | Percent Effect [2]: 2.7% | Percent Effect [3]: -2.24% | Percent Effect [4]: 1.82% | Percent Effect (Trypanosoma cruzi): -6.05% | Percent Effect [5]: 0.833% | Percent Effect [6]: 15.3% | Percent Effect (Homo sapiens): 7.03% | Percent Effect [7]: 8.91% | Percent Effect [8]: 6.1% | Percent Effect [9]: -2.32%

CN(C)C(=O)CS(=O)(=O)Cc1cc(Cl)c2c(c1)OCCCO2
Percent Effect [1]: -5% | Percent Effect [2]: 18.4% | Percent Effect [3]: 2.36% | Percent Effect [4]: -11.3% | Percent Effect (Trypanosoma cruzi): -4.2% | Percent Effect [5]: 3.24% | Percent Effect [6]: 6.68% | Percent Effect (Homo sapiens): 3.48% | Percent Effect [7]: 1.48% | Percent Effect [8]: -8.64% | Percent Effect [9]: -7.42%

CN(CC1COc2ccccc2O1)C(=O)NCCCn1cncn1 (stereo unspecified)
Percent Effect [1]: -0.909% | Percent Effect [2]: 18.4% | Percent Effect [3]: 0.582% | Percent Effect [4]: 5.7% | Percent Effect (Trypanosoma cruzi): 2.63% | Percent Effect [5]: 2.3% | Percent Effect [6]: 6.52% | Percent Effect (Homo sapiens): 8.47% | Percent Effect [7]: 6.37% | Percent Effect [8]: 24.4% | Percent Effect [9]: -11.6%

O=C(NC1CC1)[C@H]1CC[C@@H]2[C@@H](CCN2c2ncc(F)cn2)O1
Percent Effect [1]: -3.27% | Percent Effect [2]: 2.6% | Percent Effect [3]: 0.23% | Percent Effect [4]: 1.05% | Percent Effect (Trypanosoma cruzi): -0.688% | Percent Effect [5]: -2.76% | Percent Effect [6]: 4.16% | Percent Effect (Homo sapiens): 11% | Percent Effect [7]: 3.23% | Percent Effect [8]: 1.24% | Percent Effect [9]: 134%
